Experimental data published in PubChem BioAssay (EPA / NIEHS).
Results filed as inconclusive are left out. Active and inactive are the calls of the source. The calls were made as follows, unless noted: active = hit-call score of the fitted dose curve at least 0.9, where 1 is the maximum; inactive = score below 0.9.

Assays:
[1] = ATG_CRE_CIS: Attagene CIS-FACTORIAL HepG2 Assay for human cAMP Responsive Element (CRE) binding protein 3 (AID 2282926); details: HepG2 CRE cis-reporter, Attagene multiplexed mRNA; actives raise or lower the signal
Procedure, shortened: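 HepG2 cells transiently transfected with cis-element-driven multiple reporter transcription units; CRE reporter mRNA measured 24 h after dosing by RT-PCR, 6-FAM labelling, HpaI digestion and capillary electrophoresis. Bidirectional fit versus DMSO baseline.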

[2] = ATG_DR4_LXR_CIS: Attagene CIS-FACTORIAL HepG2 Assay for human Liver X Receptor (LXR), DR4 submotif (AID 2282929); details: HepG2 Attagene DR4 cis-reporter, mRNA transcription; actives raise or lower the signal
Procedure, shortened: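 The endpoint is DR4-element-driven reporter transcripts after 24 h chemical exposure of transfected HepG2 cells. These were measured via RT-PCR and capillary electrophoresis, and gain or loss of signal was fitted relative to DMSO controls.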

[3] = ATG_AP_1_CIS: Attagene CIS-FACTORIAL HepG2 Assay for human Activator Protein 1 (AP-1) (AID 2282931); details: HepG2 Attagene cis-factorial AP-1 reporter mRNA; actives raise or lower the signal
Procedure, shortened: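 Readout is reporter transcript level from endogenous transcription factor activity, quantified by RT-PCR with fluorescent primer extension and capillary electrophoresis. Transiently transfected HepG2 cells, 24 h exposure. Curves fitted both directions versus DMSO.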

[4] = ATG_AP_2_CIS: Attagene CIS-FACTORIAL HepG2 Assay for human Activator Protein 2 (AP-2) (AID 2282932); details: HepG2 AP-2 cis-reporter, Attagene transcription factor profiling; actives raise or lower the signal
Procedure, shortened: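 Step one: transient transfection of HepG2 with reporter transcription units. Step two: 24 h chemical exposure. Step three: RNA extraction, RT-PCR, labelled fragment analysis by capillary electrophoresis; DMSO serves as baseline.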

[5] = molecular target: Transcription factor E2F1 (Homo sapiens) (UniProt Q01094); assay: ATG_E2F_CIS: Attagene CIS-FACTORIAL HepG2 Assay for human E2F Transcription Factor 1 (AID 2282935); details: HepG2 Attagene cis-reporter, E2F reporter RNA transcripts; actives raise or lower the signal
Procedure, shortened: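 Total RNA from 24 h-treated, reporter-transfected HepG2 cells undergoes DNase I treatment, oligo(dT) reverse transcription, PCR and 6-FAM primer extension before capillary electrophoresis.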

[6] = ATG_M_61_CIS: Attagene CIS-FACTORIAL HepG2 Assay for M61 Transcription Factor (Internal Marker) (AID 2282937); details: HepG2 Attagene CIS-FACTORIAL M61 internal marker reporter; actives raise or lower the signal
Procedure, shortened: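 Readout is reporter mRNA by RT-PCR, fluorescent primer extension and capillary electrophoresis, with gain or loss fitted relative to DMSO. Transfected HepG2 cells carrying endogenous-TF-driven cis reporters were exposed to chemicals for 24 hours.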

[7] = ATG_EGR_CIS: Attagene CIS-FACTORIAL HepG2 Assay for human Early Growth Response 1 (EGR1) (AID 2282938); details: HepG2 Attagene CIS-FACTORIAL EGR reporter mRNA; actives raise or lower the signal
Procedure, shortened: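 After 24 h compound exposure, RNA from reporter-transfected HepG2 cells was reverse-transcribed, PCR-amplified, fluorescently labelled and resolved by capillary electrophoresis. EGR1 reporter transcript changes, up or down, were fitted against DMSO, reflecting endogenous transcription-factor activity.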

[8] = ATG_M_19_CIS: Attagene CIS-FACTORIAL HepG2 Assay for M19 Transcription Factor (Internal Marker) (AID 2282939); details: HepG2 Attagene CIS-FACTORIAL M19 internal marker reporter; actives raise or lower the signal
Procedure, shortened: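 Background-control endpoint from a multiplexed HepG2 reporter panel. Cells carrying cis-regulated reporter constructs are treated 24 h, then reporter transcripts are amplified, fluorescently labelled and sized by capillary electrophoresis. DMSO defines baseline.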

[9] = ATG_Ets_CIS: Attagene CIS-FACTORIAL HepG2 Assay for human Erythroblast Transformation Specific (ETS) (AID 2282941); details: HepG2 ETS cis-reporter transcription, actives raise or lower the signal
Procedure, shortened: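 HepG2 cells transiently transfected with cis-promoter reporter transcription units were dosed for 24 h; reporter mRNA was measured by RT-PCR, 6-FAM primer extension, HpaI digestion and capillary electrophoresis, with bidirectional fitting against DMSO baseline.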

[10] = molecular target: Hepatocyte nuclear factor 3-beta (Homo sapiens) (UniProt Q9Y261); assay: ATG_FoxA2_CIS: Attagene CIS-FACTORIAL HepG2 Assay for human Forkhead box A2 (FOXA2) (AID 2282942); details: HepG2 cis-reporter transcription factor activity, 24 h; actives raise or lower the signal
Procedure, shortened: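 Endogenous transcription factor activity is captured via cis-element-driven reporter transcripts in transfected HepG2. Total RNA taken at 24 h post-dosing; labelled RT-PCR products resolved by capillary electrophoresis. Gain or loss fitted versus DMSO.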

[11] = ATG_GATA_CIS: Attagene CIS-FACTORIAL HepG2 Assay for human GATA Binding Protein (AID 2282944); details: HepG2 GATA cis-element reporter, Attagene multiplex mRNA; actives raise or lower the signal
Procedure, shortened: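 Endogenous transcription factor activity was captured through cis-promoter-driven reporters in transfected HepG2 cells. After 24 h exposure, reporter transcripts were quantified by RT-PCR with fluorescent capillary electrophoresis, and responses fitted both directions against DMSO.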

[12] = ATG_GLI_CIS: Attagene CIS-FACTORIAL HepG2 Assay for human Zinc Finger Protein GLI1 (AID 2282945); details: HepG2, Attagene cis-factorial reporter mRNA, GLI element; actives raise or lower the signal
Procedure, shortened: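 Bidirectional curve fits relative to DMSO, using reporter mRNA levels from RT-PCR plus capillary electrophoresis. Cells were HepG2 transiently carrying cis-regulated reporter constructs, harvested 24 h after dosing.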

[13] = ATG_ISRE_CIS: Attagene CIS-FACTORIAL HepG2 Assay for human Interferon Regulatory Factor 1 (IRF1) binding to an Interferon-Stimulated Response Element (ISRE) (AID 2282948); details: HepG2 ISRE cis-reporter (Attagene), mRNA transcription readout; actives raise or lower the signal
Procedure, shortened: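 HepG2 cells transiently transfected with multiplexed cis-promoter reporter units; after 24 h compound exposure, reporter mRNA quantified by RT-PCR, FAM labelling, HpaI digestion and capillary electrophoresis. Bidirectional fit versus DMSO baseline.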

[14] = ATG_M_32_CIS: Attagene CIS-FACTORIAL HepG2 Assay for M32 Transcription Factor (Internal Marker) (AID 2282949); details: HepG2 Attagene cis-factorial M32 reporter, mRNA; actives raise or lower the signal;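 also: background control marker of the multiplexed CIS panel rather than a real target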
Procedure, shortened: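 Internal background marker read-out: RT-PCR/capillary electrophoresis fluorescence of reporter transcripts from transiently transfected HepG2 cells after 24 h chemical exposure. Activity fitted bidirectionally relative to DMSO negative control.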

[15] = ATG_M_06_CIS: Attagene CIS-FACTORIAL HepG2 Assay for M06 Transcription Factor (Internal Marker) (AID 2282950); details: HepG2 Attagene CIS-FACTORIAL M06 internal marker reporter; actives raise or lower the signal
Procedure, shortened: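 Steps: transfect HepG2 with multiplexed cis-element reporter constructs; dose chemical 24 h; extract RNA with DNase treatment; reverse-transcribe, PCR-amplify, 6-FAM label, HpaI digest; separate fragments by capillary electrophoresis. Activity fitted both directions versus DMSO.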

[16] = ATG_MRE_CIS: Attagene CIS-FACTORIAL HepG2 Assay for human Metal Responsive Element (MRE) (AID 2282954); details: HepG2 MRE cis-reporter transcription, Attagene multiplex; actives raise or lower the signal
Procedure, shortened: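 After a 24 h chemical exposure, transiently transfected HepG2 cells yield RNA whose reporter sequences are amplified, FAM-labelled and sized by capillary electrophoresis. Curves are fitted bidirectionally relative to DMSO.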

[17] = molecular target: Paired box protein Pax-6 (Homo sapiens) (UniProt P26367); assay: ATG_Pax6_CIS: Attagene CIS-FACTORIAL HepG2 Assay for human Paired Box 6 (PAX6) (AID 2282956); details: HepG2 CIS-FACTORIAL PAX6 reporter transcription, RNA readout; actives raise or lower the signal
Procedure, shortened: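 HepG2 cells transiently transfected with multiplexed cis-promoter reporter units (endogenous TF activity) were dosed for 24 h. Reporter mRNA was quantified by RT-PCR, 6-FAM labeling, HpaI digestion and capillary electrophoresis; bidirectional fitting versus DMSO baseline.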

[18] = ATG_PXRE_CIS: Attagene CIS-FACTORIAL HepG2 Assay for human Pregnane X Receptor Element (PXRE) (AID 2282957); details: HepG2 Attagene CIS-FACTORIAL PXRE reporter, mRNA; actives raise or lower the signal
Procedure, shortened: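 HepG2 cells transiently transfected with cis-element-driven multiplexed reporter units; after 24 h chemical exposure, reporter mRNA measured by RT-PCR, 6-FAM labelling, HpaI digestion and capillary electrophoresis. Bidirectional fitting relative to DMSO.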

[19] = molecular target: Transcription factor Sp1 (Homo sapiens) (UniProt P08047); assay: ATG_Sp1_CIS: Attagene CIS-FACTORIAL HepG2 Assay for human Specificity Protein 1 (Sp1) (AID 2282961); details: HepG2 Sp1 cis-reporter transcription, actives raise or lower the signal
Procedure, shortened: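 Read-out is reporter transcript level, measured by RT-PCR and fluorescent capillary electrophoresis after 24 h chemical treatment. System: transiently transfected HepG2 cells reporting endogenous transcription factor activity; gain or loss fitted against DMSO baseline.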

[20] = molecular target: Androgen receptor (Homo sapiens) (UniProt P10275); assay: ATG_AR_TRANS: Attagene TRANS-FACTORIAL HepG2 Assay for human Androgen Receptor (AR) (AID 2282973; active = hit-call score of the fitted dose curve at least 0.9, where 1 is the maximum); details: HepG2 Attagene TRANS-FACTORIAL AR reporter transcription
Procedure, shortened: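 HepG2 cells transiently transfected with AR-Gal4 chimera and GAL4-UAS reporter units; chemical exposure 24 h. Reporter mRNA quantified by RT-PCR with fluorescent labelling and capillary electrophoresis; gain-of-signal fitted against DMSO.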

Measured: AC50

Sequence of Transcription factor Sp1 (Homo sapiens) (P08047 whole entry, looked up): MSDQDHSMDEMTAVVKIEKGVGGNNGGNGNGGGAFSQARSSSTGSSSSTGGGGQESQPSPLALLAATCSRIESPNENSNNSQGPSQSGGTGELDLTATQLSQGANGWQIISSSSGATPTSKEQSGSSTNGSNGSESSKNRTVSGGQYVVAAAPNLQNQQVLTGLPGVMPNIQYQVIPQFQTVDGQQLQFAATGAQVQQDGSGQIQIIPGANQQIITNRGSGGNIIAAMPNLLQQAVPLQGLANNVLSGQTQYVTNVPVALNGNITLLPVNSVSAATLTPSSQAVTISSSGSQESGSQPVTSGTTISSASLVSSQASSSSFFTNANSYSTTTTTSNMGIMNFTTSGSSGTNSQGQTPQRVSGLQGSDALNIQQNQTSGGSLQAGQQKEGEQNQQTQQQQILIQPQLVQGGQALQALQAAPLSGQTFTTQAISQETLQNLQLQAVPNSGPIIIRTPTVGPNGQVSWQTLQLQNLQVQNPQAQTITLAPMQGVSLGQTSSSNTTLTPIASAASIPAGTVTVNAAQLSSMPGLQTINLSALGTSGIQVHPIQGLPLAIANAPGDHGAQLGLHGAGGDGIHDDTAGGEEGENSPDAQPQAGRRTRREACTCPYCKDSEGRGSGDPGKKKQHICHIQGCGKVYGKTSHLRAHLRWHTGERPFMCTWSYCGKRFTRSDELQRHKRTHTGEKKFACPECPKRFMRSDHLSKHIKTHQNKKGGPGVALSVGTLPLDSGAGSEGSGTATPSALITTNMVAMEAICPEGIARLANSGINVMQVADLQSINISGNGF
Sequence of Androgen receptor (Homo sapiens) (P10275 whole entry, looked up, the tested form may be a part): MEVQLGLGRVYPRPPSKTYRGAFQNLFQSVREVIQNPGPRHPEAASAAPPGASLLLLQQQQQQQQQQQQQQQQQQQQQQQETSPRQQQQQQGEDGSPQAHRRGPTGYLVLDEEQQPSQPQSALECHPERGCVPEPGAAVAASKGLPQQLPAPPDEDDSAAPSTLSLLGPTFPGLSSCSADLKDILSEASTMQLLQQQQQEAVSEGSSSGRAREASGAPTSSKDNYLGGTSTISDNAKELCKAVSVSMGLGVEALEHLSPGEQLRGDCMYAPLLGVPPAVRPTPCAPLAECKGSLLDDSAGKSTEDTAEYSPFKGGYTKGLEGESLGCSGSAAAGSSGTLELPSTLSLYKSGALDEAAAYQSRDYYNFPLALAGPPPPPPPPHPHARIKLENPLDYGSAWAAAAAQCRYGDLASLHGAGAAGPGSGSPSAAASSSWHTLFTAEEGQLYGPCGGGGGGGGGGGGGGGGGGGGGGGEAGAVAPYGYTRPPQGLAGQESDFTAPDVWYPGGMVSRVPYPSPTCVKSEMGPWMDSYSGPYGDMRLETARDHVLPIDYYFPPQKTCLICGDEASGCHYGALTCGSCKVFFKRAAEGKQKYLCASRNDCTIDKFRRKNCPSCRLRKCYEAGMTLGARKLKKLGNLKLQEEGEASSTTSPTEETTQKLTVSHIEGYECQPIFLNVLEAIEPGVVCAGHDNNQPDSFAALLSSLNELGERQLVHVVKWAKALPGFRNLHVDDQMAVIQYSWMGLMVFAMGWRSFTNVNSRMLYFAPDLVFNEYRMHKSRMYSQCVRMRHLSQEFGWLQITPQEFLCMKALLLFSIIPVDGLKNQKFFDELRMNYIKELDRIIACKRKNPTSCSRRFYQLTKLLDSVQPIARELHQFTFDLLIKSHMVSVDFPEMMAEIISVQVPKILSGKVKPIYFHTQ
Sequence of Hepatocyte nuclear factor 3-beta (Homo sapiens) (Q9Y261 whole entry, looked up): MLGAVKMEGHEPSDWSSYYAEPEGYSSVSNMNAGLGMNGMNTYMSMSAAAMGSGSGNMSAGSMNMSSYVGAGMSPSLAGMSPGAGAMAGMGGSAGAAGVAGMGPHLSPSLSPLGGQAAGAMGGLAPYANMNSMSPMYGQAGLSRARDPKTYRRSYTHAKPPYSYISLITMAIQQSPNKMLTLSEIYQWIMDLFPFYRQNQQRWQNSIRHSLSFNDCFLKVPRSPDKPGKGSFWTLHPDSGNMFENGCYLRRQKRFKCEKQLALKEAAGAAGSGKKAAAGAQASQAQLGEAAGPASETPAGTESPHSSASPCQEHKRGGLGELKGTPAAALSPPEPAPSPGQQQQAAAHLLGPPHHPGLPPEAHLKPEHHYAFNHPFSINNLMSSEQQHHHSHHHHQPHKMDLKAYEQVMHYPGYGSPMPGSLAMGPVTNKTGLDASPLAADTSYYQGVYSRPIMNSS
Sequence of Paired box protein Pax-6 (Homo sapiens) (P26367 whole entry, looked up): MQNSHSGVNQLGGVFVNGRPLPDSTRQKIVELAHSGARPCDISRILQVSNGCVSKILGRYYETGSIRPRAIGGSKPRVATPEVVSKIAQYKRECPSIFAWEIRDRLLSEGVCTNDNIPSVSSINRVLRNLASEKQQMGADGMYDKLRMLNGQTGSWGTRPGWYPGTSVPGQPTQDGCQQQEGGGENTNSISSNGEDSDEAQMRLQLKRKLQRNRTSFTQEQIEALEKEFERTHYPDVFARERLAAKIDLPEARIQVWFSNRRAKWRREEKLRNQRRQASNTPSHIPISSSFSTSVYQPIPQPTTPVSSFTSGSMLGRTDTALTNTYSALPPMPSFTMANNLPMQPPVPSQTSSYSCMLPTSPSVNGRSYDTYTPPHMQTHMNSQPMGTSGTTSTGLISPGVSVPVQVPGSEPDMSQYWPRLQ
Sequence of Transcription factor E2F1 (Homo sapiens) (Q01094 whole entry, looked up): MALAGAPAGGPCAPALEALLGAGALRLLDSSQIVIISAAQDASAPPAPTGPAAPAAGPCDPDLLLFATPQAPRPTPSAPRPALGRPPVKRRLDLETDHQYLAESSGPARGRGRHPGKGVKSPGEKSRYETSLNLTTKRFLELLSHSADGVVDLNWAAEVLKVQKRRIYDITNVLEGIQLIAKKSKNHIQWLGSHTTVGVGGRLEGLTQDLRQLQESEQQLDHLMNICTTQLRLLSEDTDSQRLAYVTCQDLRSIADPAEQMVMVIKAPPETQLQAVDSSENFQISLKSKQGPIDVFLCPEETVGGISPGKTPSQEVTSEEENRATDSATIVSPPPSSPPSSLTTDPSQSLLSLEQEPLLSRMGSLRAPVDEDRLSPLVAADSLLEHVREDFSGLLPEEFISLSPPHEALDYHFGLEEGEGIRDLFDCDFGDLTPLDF

CC1(C)[C@H](C(=O)O[C@H](C#N)c2cccc(Oc3ccccc3)c2)[C@@H]1C=C(Br)Br
active: [18] 0.312 µM
inactive: all other assays above

Nc1ccccc1
not listed: [20]
inactive: all other assays above

O=C(NCNC(=O)NC1C(=O)NC(=O)N1CO)NC1C(=O)NC(=O)N1CO (centres undefined)
active: [3] 130 µM | [16] 162 µM | [17] 133 µM
not listed: [20]
inactive: all other assays above

CC(=O)c1cc2c(cc1C)C(C)(C)C(C)CC2(C)C (centres undefined)
inactive: [5] | [6] | [7] | [9] | [10] | [11] | [13] | [14] | [15]
active: [1] 72.4 µM | [2] 26.1 µM | [3] 26.6 µM | [4] 158 µM | [8] 128 µM | [12] 75.5 µM | [16] 43.8 µM | [17] 100 µM | [18] 2.25 µM | [19] 27.2 µM

C=Cc1cccc(CCl)c1
active: [9] 100 µM | [13] 100 µM | [18] 46.2 µM | [19] 25.5 µM
not listed: [20]
inactive: all other assays above

CCc1cc(C)cc(CC)c1-c1c(OC(=O)C(C)(C)C)n2n(c1=O)CCOCC2
active: [5] 25.8 µM | [18] 9.48 µM
not listed: [20]
inactive: all other assays above

C=COCCCl
not listed: [20]
inactive: all other assays above

N#CC(c1ccccc1)c1ccccc1
active: [18] 11.1 µM
not listed: [20]
inactive: all other assays above

C[C@]12CCC(=O)C(O)=C1CC[C@@H]1[C@@H]2CC[C@]2(C)C(=O)CC[C@@H]12
active: [18] 11.2 µM
not listed: [20]
inactive: all other assays above

O=C1C=CC(=O)C=C1
active: [3] 61.2 µM | [18] 26.4 µM
not listed: [20]
inactive: all other assays above

Cc1ccc(C)c2ccccc12
active: [18] 33.4 µM
inactive: all other assays above

CCC[N+](=O)[O-]
not listed: [20]
inactive: all other assays above

c1cc(OCC2CO2)ccc1Cc1ccc(OCC2CO2)cc1 (centres undefined)
active: [1] 19.6 µM | [2] 48.3 µM | [3] 59.1 µM | [4] 57.9 µM | [7] 33.4 µM | [13] 49.1 µM | [16] 42.6 µM | [17] 33.4 µM | [18] 8.22 µM | [19] 37.6 µM
inactive: all other assays above

O=C(O)c1cc[c]([Hg][Cl])cc1
active: [16] 7.75 µM | [19] 11.1 µM
not listed: [20]
inactive: all other assays above

CCCCCCC1CCOC1=O (centres undefined)
active: [18] 100 µM
not listed: [20]
inactive: all other assays above

CC1(C)CC(=O)CC(C)(C)N1[O]
active: [18] 33.2 µM
not listed: [20]
inactive: all other assays above

CN(N=O)c1ccccc1
not listed: [20]
inactive: all other assays above

COC(C)(C)CCC[C@H](C)C/C=C/C(C)=C/C(=O)OC(C)C
active: [2] 72.9 µM | [3] 112 µM | [7] 82.3 µM | [12] 145 µM | [16] 36.6 µM | [17] 100 µM | [18] 1.43 µM
inactive: all other assays above

[Cl-].[Cl-].[Cl-].[Yb+3]
not listed: [20]
inactive: all other assays above

CC(C)[C@@H](C(=O)O[C@@H](C#N)c1cccc(Oc2ccccc2)c1)c1ccc(Cl)cc1
active: [2] 9.57 µM | [18] 0.678 µM
not listed: [20]
inactive: all other assays above
